Results on 104 compounds are retold here after PubChem BioAssay AID623911 (Vanderbilt High Throughput Screening Facility, 2012).

Among all 2,100 compounds or so, about 770 (37%) were called active. This is one part of the list. Unmarked numbers belong to inactive results.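 How the source made its calls: active means by-eye trace score of 1 for enhancers or -1 for inhibitors, so actives lie on both sides (some results past the limit were not filed as active); inactive means score 0, or 3 fluorescent, or 4 baseline rise.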

The target in this assay is G protein-activated inward rectifier potassium channel 2 (Homo sapiens) + G protein-activated inward rectifier potassium channel 1 (Homo sapiens) (UniProt P48051+P48549). The assay is described as follows: GIRK1/2 thallium flux modulators, retest, confirmation, cell-based, HEK293 rmGlu8/hGIRK1/2, FluoZin-2 (AID 623911). The following applies: HEK293 rmGlu8/hGIRK1/2, thallium flux FluoZin-2; actives lie on both sides; glutamate co-added at its EC20 level.
G protein-activated inward rectifier potassium channel 2 (Homo sapiens) + G protein-activated inward rectifier potassium channel 1 (Homo sapiens), sequence (P48051 whole entry, looked up): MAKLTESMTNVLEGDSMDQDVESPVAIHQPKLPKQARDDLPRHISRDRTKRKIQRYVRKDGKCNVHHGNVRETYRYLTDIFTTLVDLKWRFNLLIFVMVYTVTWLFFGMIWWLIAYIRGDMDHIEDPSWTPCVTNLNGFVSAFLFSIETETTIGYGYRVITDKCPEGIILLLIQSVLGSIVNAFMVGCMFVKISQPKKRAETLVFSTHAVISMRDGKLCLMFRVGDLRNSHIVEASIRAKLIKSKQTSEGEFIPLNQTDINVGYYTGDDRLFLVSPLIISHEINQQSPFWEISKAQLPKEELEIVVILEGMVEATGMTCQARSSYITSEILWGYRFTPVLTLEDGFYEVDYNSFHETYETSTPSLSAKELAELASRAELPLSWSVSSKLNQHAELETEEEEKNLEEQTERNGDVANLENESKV
G protein-activated inward rectifier potassium channel 2 (Homo sapiens) + G protein-activated inward rectifier potassium channel 1 (Homo sapiens), sequence (P48549 whole entry, looked up): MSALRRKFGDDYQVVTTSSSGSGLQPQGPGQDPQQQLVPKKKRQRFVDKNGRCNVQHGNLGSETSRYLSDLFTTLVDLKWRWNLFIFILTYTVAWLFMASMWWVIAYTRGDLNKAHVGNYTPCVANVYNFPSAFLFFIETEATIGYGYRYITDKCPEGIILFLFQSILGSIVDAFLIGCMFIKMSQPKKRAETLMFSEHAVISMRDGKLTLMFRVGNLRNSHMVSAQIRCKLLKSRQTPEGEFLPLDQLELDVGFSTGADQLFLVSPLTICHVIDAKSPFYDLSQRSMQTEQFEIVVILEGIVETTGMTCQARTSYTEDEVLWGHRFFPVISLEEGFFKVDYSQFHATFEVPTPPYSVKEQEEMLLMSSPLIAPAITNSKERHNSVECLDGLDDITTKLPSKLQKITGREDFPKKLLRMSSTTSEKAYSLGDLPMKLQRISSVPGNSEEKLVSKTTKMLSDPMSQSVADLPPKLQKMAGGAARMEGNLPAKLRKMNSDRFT
On to `COc1ccc(C(=O)NC(=S)N2CCCCC2)cc1`, for which the manual score is 2.

For `c1ccc2c(c1)oc1c(N3CCN(Cc4ccc5c(c4)OCO5)CC3)ncnc12`, the manual score is -1 (active). `CN(C(=S)NC(=O)CCCOc1ccc(Cl)cc1Cl)c1ccccc1`: the manual score was 0.

For `O=C(Nc1ccc(CN2CCOCC2)cc1)c1cc2ccccn2n1`, the manual score is 0. In the case of `CCn1c(N)c(C(=O)NCc2ccco2)sc1=S`, the manual score was 0. In the case of `CC(C)N(C(=O)CN(C#N)c1nc(N(C)C)nc(N(C)C)n1)c1ccccc1`, the manual score is 0. With `CCCN(CCC)C(=S)NC(=O)c1ccc(Cl)cc1Cl`, the manual score was 1 (active). The same measure for `O=C(Cc1ccccc1)Nc1nc(=O)c2ccccc2s1`: 0; for `O=C(NN=C1c2ccccc2-c2ccccc21)c1cccc(Br)c1`: 1 (active); for `Cn1c(-c2ccc(-c3ccccc3)cc2)c[nH]c1=S`: 0.

Regarding `O=C(NNc1ccccc1Br)C(=O)n1ccc2ccccc21`, the manual score is 0. Turning to `O=C(CNC1CCCCCC1)Nc1ccc(N2CCCC2)cc1`, the manual score was 0. For `O=C(Nc1ccccc1C(=O)N/N=C/c1ccco1)c1ccccc1`, the manual score is 0.5. On to `COC(=O)c1ccccc1NC(=S)NC(=O)c1ccc(C)cc1`, for which the manual score is 1 (active). In the case of `CCOC(=O)c1ccc(N2C(=O)C(O)=C(C(C)=O)C2c2ccccc2)cc1` (centres undefined), the manual score is 0.

Take `Cc1c(C(=O)O)c(=S)sn1CCOc1ccccc1`: the manual score is 0.

Turning to `Cc1cccc(N2C(=O)CS/C2=N\NC(=O)c2ccc(Cl)cc2)c1C`, the manual score is 1 (active). Turning to `O=C(Nc1ccc2[nH]c(=S)sc2c1)c1ccccc1`, the manual score is 1 (active). The result for `COc1ccc2occ(C(=O)c3ccc(N=C(C)N(C)C)cc3)c2c1` reads -1 (active). Turning to `CC(=O)c1cccc(NC(=O)CCOc2ccccc2)c1`, the manual score was 0.

For `COC(=O)c1ccccc1NC(=S)NC(NC(=O)c1ccccc1[N+](=O)[O-])C(Cl)(Cl)Cl` (centres undefined), the manual score is 0. As for `COc1ccccc1C1=Nn2c(nnc2C2CCCCC2)SC1`, the manual score is -1 (active). Regarding `COc1ccc(C(=O)NNC(=S)NC(=O)c2ccco2)cc1`, the manual score was 1 (active). `CCC1(C)Cc2c(sc3[nH]c(=S)n(Cc4ccccc4)c(=O)c23)CO1` (centres undefined): the manual score was 1 (active). For the compound `N#Cc1nc(COc2ccccc2)oc1N1CCN(c2cccc(Cl)c2)CC1`, the manual score is 0. With `O=C1c2ccsc2SCCN1Cc1c(Cl)cccc1Cl`, the manual score is -1 (active). On to `CCOC(=O)C1=C(c2ccccc2)NC(SC)=C(C#N)C1c1ccco1` (centres undefined), for which the manual score is 0. `COc1ccc(NC(=O)Nc2ccccc2OC)cc1`: the manual score was 0.

For the compound `O=C(N/N=C/c1ccc([N+](=O)[O-])s1)c1cccc(Br)c1`, the manual score is 0. As to `CCOP(=O)(c1ccccc1)c1nc(-c2ccccc2C)oc1N1CCCCC1` (centres undefined), the manual score was -1 (active). As for `CC(=O)c1ccc(N2CCCC2)c(F)c1`, the manual score is 0. In the case of `Cc1cc(NC(=O)c2ccco2)ccc1NC(=O)Cc1cccs1`, the manual score was 0. As for `COC(=O)c1ccc2c(=O)n(CC3CCCO3)c(=S)[nH]c2c1` (centres undefined), the manual score is 0. The result for `Cc1nc(C)c(C(=O)Nc2ccc(Oc3ccccc3)cc2)o1` reads 1 (active); that for `CC1CSc2ccccc2NC1=S` (centres undefined), 0. On to `O=C(NNS(=O)(=O)c1cc(Cl)cc(Cl)c1)c1sccc1-n1cccc1`, for which the manual score was 1 (active). For `COC(=O)c1sccc1NC(=O)CSc1ccccc1NS(=O)(=O)c1ccc(Cl)cc1`, the manual score was 0. As for `N#Cc1nc(Cc2ccccc2)oc1NCCc1ccccc1`, the manual score is -0.5.

In the case of `CO/N=C(\Cn1ncc(N2CCCC2)c(Cl)c1=O)c1ccc(Cl)cc1`, the manual score was -1 (active). Consider `Cc1ccc(OC(=S)Nc2ccccc2)c(C)c1`, for which the manual score was 0. `CC(C)c1ccc(-n2cccc2/C=C2/C(=N)N3C=CSC3=NC2=O)cc1`: the manual score is 0. On to `COc1ccc(/C=C2\C(=O)NC(=S)N2C(=O)c2ccc(F)cc2)cc1`, for which the manual score was 0. With `CCC(=O)N1CCN(c2ccccc2NC(=O)COc2cccc(C)c2)CC1`, the manual score was -1 (active). Consider `Cc1ccc(NC(=O)c2cc(NC(=O)CCC(=O)O)ccc2N2CCCCC2)cc1`, for which the manual score is 0. Regarding `O=C(Nc1ccncc1)c1ccc2c(c1)C(=O)N(C1CCCCC1)C2=O`, the manual score is 0. In the case of `CCCOc1cccc(-c2cc(-c3n[nH]c(=S)n3CC)c3ccccc3n2)c1`, the manual score is 0. The result for `CCCN(CCC)C(=O)CSc1nc2ccccc2c(=O)n1C1CCCC1` reads -1 (active); that for `c1csc(CCNc2ncnc3sc4c(c23)CCC4)c1`, -1 (active).

Regarding `COc1cc(NC(=O)CSCc2cnn(-c3ccccc3)c2-n2cccc2)cc(OC)c1`, the manual score is 0. For the compound `COc1ccc(C(=O)N2C(=S)NC(=O)/C2=C\c2ccc(C)cc2)cc1`, the manual score is 0. With `O=c1c2cc(Br)ccc2nc(-c2cccc(C(F)(F)F)c2)n1O`, the manual score is 1 (active). Consider `COc1ccccc1NC(=O)COc1ccc(Br)cc1CO`, for which the manual score is 0. For `c1ccc(-c2nnc3n2NC(c2ccc4c(c2)OCO4)S3)cc1` (centres undefined), the manual score was 1 (active). As to `CC(=O)CN1Cc2ccccc2/C1=N\C(=O)Nc1ccccc1`, the manual score is 0. With `Cc1ccc(C(=O)NNC(=S)NC(=O)c2ccc(Cl)cc2)cc1`, the manual score is 1 (active). On to `N#C/C(=C/c1ccc(N2CCOCC2)o1)c1nc2ccccc2[nH]1`, for which the manual score was 3. For the compound `Cc1ccc(N2CC(C(=O)Oc3cccc(N4C(=O)CCC4=O)c3)CC2=O)cc1` (centres undefined), the manual score was 0. For `CCOC(=O)CSc1cccc2cccnc12`, the manual score was 0. The same measure for `COc1ccc(C(=O)C2C(c3ccc(-c4ccccc4[N+](=O)[O-])o3)NC(=O)NC2(O)C(F)(F)F)cc1` (centres undefined): -1 (active).

Turning to `CCOc1ccccc1-c1c2cc(O)c(=O)cc-2oc2cc(O)c(O)cc12`, the manual score is 0.

As for `COC(=O)c1c(NC(=O)Cc2cccs2)sc(C(=O)NC2CCCCC2)c1C`, the manual score was 0. `C=CCN(CC=C)C(=S)NC(=O)/C=C/c1ccc(C)cc1`: the manual score is 1 (active). For `CCOc1ccc(C(C)=O)cc1N1C(=O)C2C(C1=O)C1C=CC2C12CC2` (centres undefined), the manual score is 0.

`CSC(=O)NC12CC3CC(CC(C)(C3)C1)C2`: the manual score is 0.

Turning to `O=C(Nc1ccc(O)c(-c2nc3ccccc3s2)c1)C1=COCCO1`, the manual score was 0. For the compound `CC1CCCN(C(C(=O)Nc2ccc3c(c2)OCO3)c2ccccc2)C1` (centres undefined), the manual score was -1 (active). Consider `COc1ccc(C(=O)NC(=S)NC(C)C)cc1Br`, for which the manual score is 0.5. The same measure for `O=C(Nc1nc2ccc(Cl)cc2s1)c1ccc(Br)o1`: 0. Turning to `COC(=O)[C@H]1CCCN1C(=O)Nc1cccc(Oc2c(F)c(F)c(F)c(F)c2F)c1`, the manual score is 0. With `O=C(Nc1nnc(-c2ccc(Cl)cc2)o1)C1=COCCO1`, the manual score is 0. The same measure for `COc1ccc(-n2ncc3c(NCc4cccs4)ncnc32)cc1`: 0; for `CCn1cc(C(=O)N2CC=C(c3ccccc3)CC2)c(=O)c2ccc(C)nc21`: 0; for `CCN(CC)CCn1c(NC(=O)c2ccc(Cl)cc2)nc2ccccc21`: 0. The same measure for `C=CCOc1cccc(C2C(C(=O)c3ccc(C)o3)=C(O)C(=O)N2c2nccs2)c1` (centres undefined): 3; for `COc1cc(/C=C2\SC(=S)NC2=O)ccc1OS(=O)(=O)c1ccccc1`: 1 (active).

On to `O=C(NNc1nc2ccccc2nc1C(F)(F)F)c1ccccc1`, for which the manual score is 1 (active). For `CN(C)S(=O)(=O)c1cccc(NC(=S)Nc2ccc(Cl)cc2Cl)c1`, the manual score was 1 (active).

With `CCCOc1ccc(/C=N/NC(=O)C(=O)Nc2ccccn2)cc1`, the manual score was 0. For `CCNC(=S)N/N=C(\C)c1ccc(Cl)s1`, the manual score was 0. `Fc1ccc(/C=N/n2c(-c3cccs3)n[nH]c2=S)cc1`: the manual score was 1 (active).

In the case of `COc1cc(/C=C2/SC(=S)NC2=O)ccc1OS(=O)(=O)c1ccc(C)cc1`, the manual score is 0. The result for `COc1ccc(Cn2c(=S)[nH]c3ccsc3c2=O)cc1` reads 1 (active); that for `CCOC(=O)C(C)Sc1nnc(-c2c[nH]c3ccccc23)n1C` (centres undefined), -0.5.

On to `Oc1cccc(Nc2nc(NCC3CCCO3)c3ccccc3n2)c1` (centres undefined), for which the manual score is -1 (active). Turning to `CCCn1c(NCc2ccc(N(C)C)cc2)nc2ccccc21`, the manual score is -1 (active). For `O=C1Nc2cc(S(=O)(=O)N3CCCC3)ccc2N2CCCC12` (centres undefined), the manual score was 0. Regarding `CCOc1ccc(N2C(=O)CC(SC(=NC)Nc3ccc(F)cc3)C2=O)cc1` (centres undefined), the manual score is 0. For the compound `COC(=O)NC(=S)Nc1ccc(Oc2ccc(Cl)cc2Cl)c(Cl)c1`, the manual score is 0. As for `CN(C)CCNC(=O)c1ccc2c(c1)N(Cc1ccc(F)cc1)CCS2`, the manual score is -1 (active).

With `C/C(=N\NC(=O)c1cccc(F)c1)c1ccc(Br)s1`, the manual score is 1 (active). On to `O=C(O)CCC(=O)NC1CCCCCCC1`, for which the manual score is 0. The result for `CCCCC(=O)Nc1ncc2c(n1)CC(C)(C)CC2=O` reads 0. For the compound `N#Cc1c(N)nc(SCc2ccccc2)c(C#N)c1-c1ccco1`, the manual score is 0. The result for `CCCN(CCC)CCNC(=O)C(NS(=O)(=O)c1ccc2c(c1)CCC(=O)N2)c1ccccc1` (centres undefined) reads 0. Turning to `CCOC(=O)c1ccc(CNCc2ccc(Br)cc2)cc1`, the manual score is 0. As for `Nc1sccc1C(=O)c1ccccc1`, the manual score is 0. The result for `CCCCn1c(SCC(N)=O)nc2c(sc3ccccc32)c1=O` reads 0. As to `CCCCNC(=S)NC(=O)c1ccc(Cl)cc1Cl`, the manual score was 1 (active). With `CCOc1cccc(C(=O)NC(=S)Nc2ccccc2)c1`, the manual score was 0. On to `O=C(NC(=S)Nc1cc(C(F)(F)F)ccc1Cl)c1ccccc1`, for which the manual score is 0. On to `O=C(Nc1ccc(F)cc1)c1cccnc1N1CCOCC1`, for which the manual score was 0.

Turning to `S=c1[nH]nc(-c2ccc(Br)o2)n1Cc1ccccc1`, the manual score is 1 (active). For `C=CCCCCCCCCc1nc(=S)[nH][nH]1`, the manual score was 1 (active).

Take `CC1(C)CC(=S)Nc2ccccc2S1`: the manual score is 0.
